Bioassay records as filed in PubChem BioAssay.
TGFb inhibitor: blocks TGF-b signaling | HepG2 CAGA-GFP TGF-b/SMAD3 reporter, GFP fluorescence, 18 h; TGF-beta stimulated, 500 pg/mL final | Potency, µM (series often up to 46.1 µM), inactives show at the highest dose activity, negative = inhibition, hits mostly inhibitors | 410,000 compounds, 1.2% hits; also: potency is read from the fitted curve at half-maximal effect; % is scaled to controls: 0 for no effect and ±100 for the full control effect; nearly all actives have a fitted effect of over 65% in size
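Using HEPG2 CAGA-GFP reporter cells at 1000 cells/well, we pinned test compounds, stimulated with recombinant TGF-beta (500 pg/mL final) and measured total well GFP after 18 h.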
DRD3 agonist: agonists of human D3 dopamine receptor | P35462 | D3R DiscoveRx beta-arrestin cells, luminescence, 90 min | max activation, % | 410,000 compounds, 0.58% hits | AID 652048; in the data active = max activation above about 30%; also: 0% is about no effect
Target sequence (P35462 whole entry, looked up): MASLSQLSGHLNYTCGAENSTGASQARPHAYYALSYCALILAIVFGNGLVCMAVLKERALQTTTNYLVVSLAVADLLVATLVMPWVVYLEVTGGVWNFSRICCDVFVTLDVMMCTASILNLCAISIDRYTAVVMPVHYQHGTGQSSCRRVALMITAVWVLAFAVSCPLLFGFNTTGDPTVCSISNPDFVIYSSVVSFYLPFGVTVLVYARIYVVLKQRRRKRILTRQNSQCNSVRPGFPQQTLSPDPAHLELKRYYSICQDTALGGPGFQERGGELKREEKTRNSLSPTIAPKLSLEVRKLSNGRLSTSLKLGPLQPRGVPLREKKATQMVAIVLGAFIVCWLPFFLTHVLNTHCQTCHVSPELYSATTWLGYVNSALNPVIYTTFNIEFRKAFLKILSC
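Agonist mode: compounds and dopamine controls were applied to plated cells for 90 min at 37 degrees C after an overnight attachment at 1500 cells/well. Luminescent read-out followed 30 - 60 minutes at room temperature with DiscoveRx detection reagent.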
HepG2 viability: kills HepG2 cells in TGF-b inhibitor counter-screen. 410,000 compounds, 0.76% hits. HepG2 CAGA-GFP viability, ATP luminescence, 18 h. Potency, µM (doses to about 46.1 µM), inactives show at the highest dose activity change, negative = cytotoxicity, hits mostly cytotoxic; also: potency is read from the fitted curve at half-maximal effect
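CellTiter-Glo luminescence gave cytotoxicity after 18 hours at 37 degrees C. The cells were HepG2 CAGA-GFP in 1% FBS DMEM, stimulated with 500 pg/mL TGF-beta after compound addition. %Activity was normalised to no-cell wells (complete cell-killing) and DMSO (no toxicity), and curves were fitted and classified.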
ATXN2 expr inh: inhibitors of ATXN2 expression; HEK-293 ATXN2-luciferase reporter, luminescence, 24 h; Potency, µM (top dose mostly 57 µM), for inactives: at the top dose activity change, negative = inhibition, usual class: inhibitors; 360,000 compounds, 0.72% hits; also: potency is read from the fitted curve at half-maximal effect; % is scaled to controls: 0 for no effect and ±100 for the full control effect; nearly all actives have a fitted effect of over 55% in size
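ATXN2-luciferase reporter cells (luciferase flanked by upstream and downstream ATXN2 gene portions) were treated 24 h at 37 °C with compounds at up to 57 uM. SteadyGlo luminescence gave expression; GF-AFC fluorescence gave viability.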
S2 tox: reduces viability in counter-screen for ATXN expression inhibitors. S2 cells (HEK-293 line with an ATXN2-luciferase reporter) viability, CellTiter-Fluor protease fluorescence, 24 h. Potency, µM (doses to about 56.7 µM), most hits filed as cytotoxic. 400,000 compounds, 0.49% hits. AID 651635; also: potency is read from the fitted curve at half-maximal effect; nearly all actives have a fitted effect of over 40% in size
DRD3 antagonist: antagonists of human D3 dopamine receptor; D3R cells, DiscoveRx beta-arrestin luminescence, antagonist mode; active compounds read low; max response, negative = inhibition, %; 360,000 compounds, 2.5% hits; in the data active = max response below about -50%; inconclusive = no clear call, values can overlap the other calls; also: % is scaled to controls: 0 for no effect and ±100 for the full control effect
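Cells plated overnight at 1500 cells/well, then exposed to library compounds with dopamine controls for 90 minutes at 37 degrees C. DiscoveRx reagent added for 30–60 minutes at room temperature; luminescence read, quantitative HTS format.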
Numbers without * were called inactive; i = inactive; ? = inconclusive; · = not tested or not shown; ! = a repeat was not active; [ ] = dose if it differs, or a comment. This is a sample that favours compounds with a hit; in the whole collection about 4.7% have one here. Unless noted, calls follow the shape of the dose curve; as a rule, active = well fitted curve in the direction sought with a large enough effect; inconclusive = small, poorly fitted or top-dose-only effect, or another doubt; inactive = no such curve, though single readings can be large; an effect the other way counts as inactive or inconclusive.

SMILES	TGFb inhibitor	DRD3 agonist	HepG2 viability	ATXN2 expr inh	S2 tox	DRD3 antagonist
CC(C)=CCC/C(C)=C/CNC(=O)C[C@H]1C[C@H](C(=O)N2CCOCC2)[C@@]2(C)c3[nH]c4cc(-c5ccco5)ccc4c3CCN2C1=O	13µM*	-16	-77%	?	·	-8
CCOC(=O)N1CCC(NCCNC(=O)c2cccc(F)c2)CC1	8%	-68	8%	13%	i	-112*
Cc1c(N=C2C=C(Br)C(=O)C(Br)=C2)c(=O)n(-c2ccccc2)n1C	4%	5	7%	-33%[11.3 µM]	·	4
Cc1sc2ccccc2[n+]1CCCC[n+]1c(C)sc2ccccc21	?	·	-31%	·	·	·
COc1cccc(/C=N/NC(=O)c2cc3c(OC)ccc(OC)c3[nH]2)c1O	?	1	0%	·	i	14
O=C(N/N=C/c1ccccn1)c1cc(-c2ccc(Cl)cc2)nc2ccccc12	?	-26	-35%	?	i	-67*
C[Se]CC[C@H](N)C(=O)O	·	2	·	·	·	·
C=CCOc1ccc(CNc2nccs2)cc1OCC	-3%	8	7%	0%	i	-54*
O=C1C(Cl)=C(N2CCC(C(=O)O)CC2)C(=O)c2ccccc21	?	-7	-75%	25µM*	i	-53*
Cn1c(Cc2csc(N)n2)nnc1SCC(=O)NC1CCCCC1	16%	9	6%	-25%	i	-57*
COc1ccc(CCCNC(=O)C2Cc3c(-c4ccccc4)ccnc3O2)cc1 (configuration not stated)	?	-3	-32%	?	18µM*	-14
COc1cccc(C(=O)Nc2cc(C)on2)c1	-5%	-6	-11%	·	i	-29
CCCCC(=O)OC1=C(C(=O)c2ccccc2)N(CC)S(=O)(=O)c2ccccc21	?	-17	-43%	?	?	·
COc1ccc(CNC(=O)c2nc(SCc3ccc(C)cc3)ncc2Cl)cc1	?	-20	-37%	·	·	·
Clc1ccc(CN2CCC(c3nc4ccc(Cl)cc4[nH]3)CC2)cc1	?	-8	-61%	?	?	-74*
Cc1c(C#N)c(NC(=O)CCl)n(Cc2ccccc2)c1C	?	0	-50%	11µM*	8.4µM*	-9
CC(C)c1c(C(=O)N(C)Cc2cccc3ncccc23)cnn1-c1nccc(-c2ccco2)n1	·	·	·	·	i	·
CCOC(=O)C1CCN(CC(=O)N2CCCc3c2c(=O)oc2ccc(OCc4ccccc4)cc32)CC1	-6%	-22	-36%	-22%	i	·
CCN(c1ccccc1)C(CNS(=O)(=O)c1ccccc1)c1ccccc1 (configuration not stated)	16µM*	-9	-48%	?	?	·
O=C(CN1C(=O)C(=O)N(CCC2=CCCCC2)C1=O)c1c[nH]c2ccccc12	?	2	-33%	-6%	i	-52*
C=CCOc1nc2c(c(=O)n(C)c(=O)n2C)n1Cc1ccccc1Cl	-7%	36*	3%	-27%	i	15
CCOc1ccc(OCC)c(NC(=O)C2CCN(c3nnc(-n4cccc4)s3)CC2)c1	19%	7	0%	-9%	i	·
CC(=O)Nc1ccc(S(=O)(=O)NC2(C(F)(F)F)C(=O)Nc3c2c(=O)[nH]c(=O)n3Cc2ccco2)cc1 (configuration not stated)	-3%	5	6%	7%	i	7
CC1(C(=O)Nc2cccc(C(F)(F)F)c2)Cc2ccccc2C(=O)O1 (configuration not stated)	-21%	0	-4%	-14%	?	·
O=C(NCCN1CCN(c2cccc(Cl)c2)CC1)Nc1ccccc1C(F)(F)F	-21%	-18	-39%	-11%	i	·
SMILES	TGFb inhibitor	DRD3 agonist	HepG2 viability	ATXN2 expr inh	S2 tox	DRD3 antagonist
COc1ccccc1/C=C/CN1CCCCC1	-11%	-9	2%	1%	i	?
Cc1n[nH]c(C)c1Sc1ccccc1N=Cc1cc(Cl)cc([N+](=O)[O-])c1O	1%	-15	-17%	-6%	i	-131*
CS(=O)(=O)N(CC(=O)N1CCCCCC1)Cc1ccc(Cl)cc1	-4%	-3	-1%	-16%	i	-78*
OC(COCC1COc2ccccc2O1)CN1CCN(c2ccccn2)CC1 (configuration not stated)	-6%	75*!	1%	-18%	i	-24
CC(C)n1nnnc1-c1cccc(Cl)c1	-31%	8	-1%	0%	i	-51*
Cc1ccc2c(c1)sc(C)[n+]2CCCS(=O)(=O)[O-]	0%	-22	-2%	-5%	i	-86*
COc1cc2ccccc2cc1C(=O)Nc1ccc(C)cc1	?	-6	-61%	·	i	-8
CCc1ccc2occ(CC(=O)Nc3sc4c(c3C(=O)OC)CCC4)c2c1	-5%	10	-18%	140%	i	·
CC(=O)c1c(OC(=O)c2ccc(C)cc2)c2ccccc2n1C	-4%	-2	-3%	-3%	i	10
Cc1ccc2[nH]c(C(=O)NCc3nc(-c4cccc(NC(=O)c5cc(C)oc5C)c4)oc3C)cc2c1	·	·	·	·	i	·
O=C(/C=C/c1cccnc1)/C=C/c1cccnc1	3.5µM*	-17	6.3µM*	?	?	-102*
O=C(N/N=C(\c1ccccc1)c1cccnc1)c1cccc(F)c1	?	-11	-40%	?	?	-75*
Cc1ccc(NC(=S)N(CCCN2CCCC(C)C2)Cc2ccco2)cc1C (configuration not stated)	-4%	-23	-26%	-13%	i	-92*
NC(=O)C1CCN(C2=C(Cl)C(=O)c3ccccc3C2=O)CC1	?	-11	7.1µM*	?	?	-75*
O=C(Cn1ccc2ccccc2c1=O)NCCC(=O)N1CCN(c2cccc(Cl)c2)CC1	-11%	-5	-20%	-30%	i	32
Cc1cc(N2CCN(C)CC2)ccc1NC(=O)c1ccc(-c2ccc(Cl)cc2)o1	?	-10	11µM*	?	i	-20
CC(=O)c1ccc(S(=O)(=O)N2CCN(C(=O)c3ccc(-n4nc(C)c(Cl)c4C)cc3)CC2)cc1	-22%	77*	-26%	·	?	18
O=C(CCSCCc1ccccn1)Nc1ccc(Cl)cn1	?	-2	0%	0%	i	-62*
CC(NNC(=S)N1CCCCCC1)c1ccc2ccccc2n1 (configuration not stated)	?	-13	-14%	8.9µM*	·	-6
